Most compounds without a hit are left out; they make up all but 10% or so of the library.
hNpr1 antagonist = Natriuretic polypeptide receptor (hNpr1) antagonism - Primary qHTS | Atrial natriuretic peptide receptor 1 (Homo sapiens), P16066 | HEK293 hNpr1 GloSensor cGMP, ANP-stimulated luminescence | Potency, µM (doses to about 46.3 µM), inactives show top-dose activity change, negative = inhibition, usual class: inhibitors | 1.6% of 76,000 active; calls by dose curve; also: nearly all actives have a fitted effect of over 60% in size
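HEK293 cells stably expressing human Npr1 and cGMP GloSensor pGS-40F, loaded 2 h with 2% GloSensor reagent, given compound 30 min at room temperature. Luminescence read before and 20 min after 0.1 nM hNppA.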
HEK cytotox = Cytotoxic Profiling in HEK 293 Cell Line of Diverse Libraries Using Quantitative High-Throughput Screening; AID 1345083, 2018; Potency, µM (doses to about 115 µM), for inactives: top-dose activity change, negative = cytotoxicity, most hits filed as inhibitors; HEK 293 viability, ATP luminescence (CellTiter-Glo), 48-72 h; 6.6% of 94,000 active; also: nearly all actives have a fitted effect of over 60% in size
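ATP-coupled CellTiter-Glo luminescence served as viability read-out, recorded 10 min after reagent addition at room temperature. HEK 293 cells, 250 cells/well, had been incubated with pintool-transferred compound for 48 or 72 hr at 37 degree Celsius.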
FLuc inh = Firefly luciferase inhibition profiling of diverse chemical library using quantitative high-throughput screening | Luciferin 4-monooxygenase (Photinus pyralis), P08659 | Potency, µM (titrated, usually from 115 µM), hits mostly inhibitors | 2.5% of 76,000 active | purified P. pyralis luciferase, luminescence, biochemical; also: nearly all actives have a fitted effect of over 65% in size
Target sequence (P08659 whole entry, looked up): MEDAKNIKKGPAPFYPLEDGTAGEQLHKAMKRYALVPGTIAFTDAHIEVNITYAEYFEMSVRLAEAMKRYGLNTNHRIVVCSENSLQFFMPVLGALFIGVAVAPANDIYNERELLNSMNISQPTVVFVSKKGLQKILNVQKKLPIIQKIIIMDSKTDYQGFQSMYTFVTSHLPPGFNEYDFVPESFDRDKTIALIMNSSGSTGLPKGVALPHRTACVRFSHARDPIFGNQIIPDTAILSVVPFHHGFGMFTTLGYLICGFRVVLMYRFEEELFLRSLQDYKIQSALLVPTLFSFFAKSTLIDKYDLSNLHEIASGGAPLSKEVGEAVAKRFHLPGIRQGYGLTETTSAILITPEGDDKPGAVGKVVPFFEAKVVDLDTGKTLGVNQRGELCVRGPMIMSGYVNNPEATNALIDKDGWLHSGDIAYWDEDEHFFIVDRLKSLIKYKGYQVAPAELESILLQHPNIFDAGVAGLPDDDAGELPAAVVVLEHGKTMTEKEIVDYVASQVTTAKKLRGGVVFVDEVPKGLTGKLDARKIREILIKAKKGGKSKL
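Luminescence read by CCD imager after adding enzyme (10nM final) to wells holding compound, titrated in qHTS. Substrates 10uM each D-luciferin and ATP; buffer 50mM Tris acetate pH 7.5, 10mM Mg acetate, Tween-20, BSA.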
GPT2 inhibitor = Primary qHTS assay for inhibitors of Glutamate pyruvate transaminase 2 (GPT2). Potency, µM (titrated, usually from 57.7 µM), inactives show top-dose activity change, negative = inhibition, hits mostly inhibitors. 0.25% of 100,000 active. Recombinant GPT2, coupled pyruvate oxidase/HRP Amplex Red fluorescence. AID 1671188, 2021; also: nearly all actives have a fitted effect of over 60% in size
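Recombinant GPT2 (10ng/uL) with 250uM a-KG and 2mM L-alanine, 30 min at room temperature, in HEPES pH 7.5 buffer. Pyruvate detected by pyruvate oxidase/HRP/Amplex Red fluorescence after 30 min in the dark; AOA (50uM) as positive control.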
3T3 cytotox = Cytotoxic Profiling in NIH 3T3 Cell Line of Diverse Libraries Using Quantitative High-Throughput Screening. NIH 3T3 viability, CellTiter-Glo ATP luminescence, 48-72 h. Potency, µM (top dose mostly 96.7 µM), without a hit: top-dose activity change, negative = cytotoxicity, actives largely listed as inhibitors. 4.3% of 94,000 active. AID 1345082, 2018; also: nearly all actives have a fitted effect of over 55% in size
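ATP-dependent luminescence (CellTiter-Glo) served as the viability signal for NIH 3T3 cells treated with compound for 48 or 72 hr at 37 °C.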
An asterisk follows results filed as active; i = inactive; ? = inconclusive; / = no result given; [ ] = another dose, or the depositor's remark. Unless noted, calls follow the shape of the dose curve; as a rule, active = well fitted curve in the direction sought with a large enough effect; inconclusive = small, poorly fitted or top-dose-only effect, or another doubt; inactive = no such curve, though single readings can be large; an effect the other way counts as inactive or inconclusive. % is scaled to controls: 0 for no effect and ±100 for the full control effect; potency is read from the fitted curve at half-maximal effect.

SMILES	hNpr1 antagonist	HEK cytotox	FLuc inh	GPT2 inhibitor	3T3 cytotox
Cc1ccccc1C(=O)N1CCCN(c2ccc3nnc(C)n3n2)CC1	/	-2%	/	/	-10%
CC(C)n1cc(CN2CCC(Oc3ccc(C(=O)NC4CCCC4)cc3Cl)CC2)cn1	3%	?	i	0%	40µM*
Cn1ncc2c(C(=O)NCc3ccc(F)c(F)c3)cc(-c3cccc(F)c3)nc21	/	40µM*	/	/	?
COc1ccccc1NC(=O)CC1CCCN(c2cnn(CC3CC3)c(=O)c2)C1 (stereo not drawn)	-20%	1%	i	-6%	35µM*
Cc1cc(F)ccc1-c1[nH]nc2ncc(-c3ccccc3)nc12	-14%[70.6 µM]	?	i	i	?
C#CCNC(=O)c1nc(-c2ccsc2)c2cnccn12	0%[70.6 µM]	100µM*	i	i	-21%[138 µM]
COc1ccc(Nc2ccnc(N3CCN(C(=O)c4ccc(OC)cc4)CC3)n2)cc1	/	25µM*	/	-6%	25µM*
Cc1ccc(-n2c(C3CCN(C(=O)c4cccc(F)c4)CC3)n[nH]c2=O)cc1	3%	12%	i	i	35µM*
CN(C)c1ccc(NC(=O)Cn2cccc2-c2nc(-c3ccccc3)no2)cc1	7%	?	i	?	i
COc1ccccc1Nc1ccnc(N2CCC[C@H]2C(=O)NCCc2ccccc2F)n1	/	?	/	i	-19%
O=C(Cc1ccc(F)cc1)N1CCN(C(=O)c2nnn3c2COC(c2ccccc2)C3)CC1 (stereo not drawn)	-10%	-5%	i	?	-6%
COc1ccc(NC(=O)c2cn3cc(-c4ccccc4)sc3n2)cc1	/	?	/	2%	-29%
O=C(Nc1cccnc1)c1nnn2c1CN(Cc1ccccc1F)C(=O)CC2	0%[70.6 µM]	-1%[172 µM]	i	2%[88.5 µM]	100µM*
COC1CCN(C(=O)c2cnc3c(c2)N(C(=O)Cc2cn(C)c4ccccc24)CCC3)CC1	-2%	3%	i	0%	?
CN(C(=O)c1cc2ccccc2oc1=O)C1CCCN(CCCc2ccccc2)C1 (stereo not drawn)	0%	?	i	i	40µM*
COCCNC(=O)[C@H]1C[C@H](Oc2ccccc2)CN1Cc1ccc(OC(F)(F)F)cc1	3%	?	i	i	?
O=C(Nc1ccc(C(F)(F)F)cc1)N[C@H]1[C@H](O)[C@H](O)C[C@@H]1c1ccccc1	-13%[70.6 µM]	?	i	i	79µM*
Cn1ncc2c(C(=O)NCc3ccccc3)cc(-c3cccnc3)nc21	/	40µM*	/	i	?
O=C(c1cc(Cl)ccc1F)N1CCC(Cc2nc(-c3cnccn3)no2)CC1	0%	?	i	i	?
COc1ccc(CN[C@@H]2C=C[C@@H](c3c(C)nn(-c4cccc(Br)c4)c3C)C2)cc1	-21%	?	i	2%	?
Cc1nc(C)c(C(=O)N2CCC[C@H](n3c(=O)n(Cc4ccccc4)c4cccnc43)C2)s1	-8%	40µM*	i	i	-14%
Oc1ccc(CN2CC(CNc3ccccc3)C3(C2)CN(c2ccccc2)C3)cc1 (stereo not drawn)	-22%[70.6 µM]	40µM*	i	-1%[88.5 µM]	25µM*
O=C(C1CC1)N(C1CCOCC1)C1CCN(S(=O)(=O)c2ccc(F)c(Cl)c2)CC1	1%	-25%	i	-11%	-16%
O=C(COc1ccccc1)N1CCN(C(=O)c2nnn3c2COC(c2ccccc2)C3)CC1 (stereo not drawn)	-21%	?	i	i	?
